Bioassay records (PubChem)
Compounds with a hit are over-represented: about 11% of the library has one in this group of screens.
CBFb RUNX1 block – qHTS Assay for Compounds Blocking the Interaction Between CBF-beta and RUNX1 for the Treatment of Acute Myeloid Leukemia; Potency, µM (doses to about 59.8 µM), for inactives: top-dose activity, negative = inhibition, hits mostly inhibitors; 230,000 tested, under 10 active; AID 1477, 2009; AlphaScreen CBFb-His/RUNX1-biotin binding, biochemical; note: % of control where 0% means no effect
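Interaction loss through any mechanism counts as activity. Pre-formed complex of His-CBF-beta and biotin-RUNX1 (30 nM apiece) is incubated with compound 15 min, then with 50 ng nickel and 50 ng streptavidin beads for 90 min before AlphaScreen detection.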
PNC assembly inh – High Content Assay for Compounds that inhibit the Assembly of the Perinucleolar Compartment | activity change (PNC), negative = inhibition, % at 10 µM | PC3M PTB-GFP, PNC prevalence imaging, 16 h; hits give low values | actives 3.1% (n = 140,000);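 active = readout at or below -70, meaning at least 70% loss of cells showing the perinucleolar compartment, a nuclear body marking cancer cells; inconclusive = readout between -30 and a set limit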;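 note: plate controls were DMSO wells for no effect and camptothecin positive control wells for full effect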
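Read-out is percentage of cells bearing a perinucleolar compartment, from automated 20x imaging of fixed, Hoechst-stained PC3M PTB-GFP cells. Cells were seeded 4 h, then exposed 16 h to compound (23 nl of library stock) in duplicate plates.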
ALDH1A1 block – qHTS Assay for Inhibitors of Aldehyde Dehydrogenase 1 (ALDH1A1). Aldehyde dehydrogenase 1A1 (Homo sapiens), P00352. Purified ALDH1A1, NADH fluorescence, propionaldehyde substrate. Potency, µM (doses to about 75.3 µM), inactives show top-dose activity, negative = inhibition, actives largely listed as inhibitors. actives 7.3% (n = 220,000). AID 1030, 2008; active = well fitted inhibition curve with a large enough effect, not every such curve was filed as active; inconclusive = small, poorly fitted or top-dose-only effect, or another doubt; inactive = no such curve, though single readings can be large or run the other way;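 note: potency is the fitted concentration of half-maximal effect; plate controls were no enzyme wells and a reference inhibitor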
Target sequence (P00352 whole entry, looked up): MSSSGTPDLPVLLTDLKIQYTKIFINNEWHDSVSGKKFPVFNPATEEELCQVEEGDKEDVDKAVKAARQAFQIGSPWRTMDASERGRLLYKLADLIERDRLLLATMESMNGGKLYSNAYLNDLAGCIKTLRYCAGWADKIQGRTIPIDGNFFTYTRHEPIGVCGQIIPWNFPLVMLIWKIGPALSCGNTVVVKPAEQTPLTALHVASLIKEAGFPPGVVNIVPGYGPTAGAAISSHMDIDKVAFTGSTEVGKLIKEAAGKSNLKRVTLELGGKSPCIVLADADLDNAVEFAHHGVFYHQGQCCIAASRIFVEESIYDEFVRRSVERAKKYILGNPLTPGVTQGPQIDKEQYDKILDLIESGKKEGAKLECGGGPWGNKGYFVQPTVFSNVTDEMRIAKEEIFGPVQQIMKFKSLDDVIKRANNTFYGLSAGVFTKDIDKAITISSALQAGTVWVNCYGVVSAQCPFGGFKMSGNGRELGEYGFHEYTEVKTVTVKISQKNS
HTT cytoprotect – qHTS Multiplex Assay to Identify Dual Action Probes in a Cell Model of Huntington: Cytoprotection (ATP); PC12 HTT-Q103 induced, cytoprotection, ATP luminescence, 40 h; actives 0.14% (n = 230,000); AID 1471, 2008; Potency, µM (series often up to 56.4 µM), for the others: cytoprotection (ATP increase), actives largely listed as activators; note: potency is the fitted concentration of half-maximal effect; % of control where 0% means no effect; nearly all actives have a fitted effect of over 45% in size
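Quantitative HTS on tebufenozide-induced (100 nM) PC12 cells expressing HTTQ103 exon 1–GFP; compounds tested as a concentration series; survival measured via cellular ATP.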
HPGD inh – qHTS Assay for Inhibitors of HPGD (15-Hydroxyprostaglandin Dehydrogenase). 15-hydroxyprostaglandin dehydrogenase [NAD(+)] (Homo sapiens), P15428. actives 4.3% (n = 150,000). AID 894, 2007. Potency, µM, for the others: at the highest dose activity change, negative = inhibition, usual class: inhibitors. purified HPGD, NADH fluorescence kinetic, PGE2 substrate; active = well fitted inhibition curve with a large enough effect, not every such curve was filed as active; inconclusive = small, poorly fitted or top-dose-only effect, or another doubt; inactive = no such curve, though single readings can be large or run the other way; note: potency is the fitted concentration of half-maximal effect; % is set by controls: 0 for no effect and ±100 for the full control effect
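20 nM HPGD preincubated 15 min at room temperature with compound in 50 mM Tris-HCl pH 8, 0.01% Tween 20. Started with 1 mM NAD+ and 30 uM prostaglandin E2; NADH fluorescence (360/450 nm) read 5 times over 30-s intervals, last minus first.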
HTT aggregate – qHTS Multiplex Assay to Identify Dual Action Probes in a Cell Model of Huntington: Aggregate Formation (GFP) | AID 1688, 2009 | PC12 HttQ103-GFP aggregates, Acumen cytometry, 40 h | actives 1.1% (n = 220,000) | Potency, µM (titrated, usually from 46.1 µM), for the others: top-dose activity change, negative = inhibition, hits mostly inhibitors; note: potency is the fitted concentration of half-maximal effect; % is set by controls: 0 for no effect and ±100 for the full control effect; nearly all actives have a fitted effect of over 60% in size
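Aggregate formation scored by laser-scanning cytometer (488 excitation, 500–530 emission) in lysed PC12 cells expressing Q103-GFP after 100 nM tebufenozide induction; library tested in dose series, with ATPLite reagent added in the multiplex.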
Active calls of the source: *; ? = inconclusive; / = not tested or not shown; [ ] = remark or other dose. Unless noted, calls come from the whole dose curve; as a rule, active = well fitted curve in the direction sought with a large enough effect; inconclusive = small, poorly fitted or top-dose-only effect, or another doubt; inactive = no such curve, though single readings can be large; an effect the other way counts as inactive or inconclusive.

SMILES	CBFb RUNX1 block	PNC assembly inh	ALDH1A1 block	HTT cytoprotect	HPGD inh	HTT aggregate
COCCNC(=O)CSc1nc2nn(-c3ccccc3)c(=O)c-2c2n1CCCCC2	14%	/	0%	-39%	/	5%
O=C(N/N=C/c1cccs1)c1cccc(NC(=O)c2ccccc2Cl)c1	4%	16	16µM*	12%[10 µM]	-15%	-19%
Nc1ccc(Sc2nnnn2-c2ccccc2)c(Cl)c1	2%	?	22µM*	17%	-2%	1%
COc1ccc(C(=O)O/N=C(\N)c2ccccc2)c(OC)c1	5%	3	?	/	14µM*	2%
Cc1ccc(-c2csc(=S)n2CC(=O)OCC(=O)NCc2ccco2)cc1	-3%	-29	?	10%[1.9 µM]	-10%	5%
CCCCn1c(SCC(=O)c2ccc(OCC)cc2)nc2cc(S(N)(=O)=O)ccc21	6%	38	35µM*	-3%	-9%	4%
COC(=O)CS(=O)(=O)c1nnc([C@H](Cc2ccccc2)NC(=O)OC(C)(C)C)o1	8%	?	8.9µM*	8%[10 µM]	11µM*	?
Cc1cc(/C=N/n2cnnc2)c(C)n1-c1ccc(Cl)cc1	4%	-15	?	12%[0.074 µM]	-10%	14%
CNc1nc(-c2ccccc2C(F)(F)F)nc2ccccc12	/	/	3%	6%	-9%	/
NS(=O)(=O)c1ccc(NC(=S)Nc2ccn(Cc3cccc4ccccc34)n2)cc1	-16%	/	13µM*	?	/	-9%
CCN1C(=O)/C(=C/C=C2/CCCN2C)OC1=S	0%	/	2.8µM*	9%[10 µM]	/	7%[9.22 µM]
CCC(Nc1ncnc2ccc(-c3c(C)noc3C)cc12)c1ccccc1 (configuration not stated)	1%	/	/	/	/	/
COC(=O)[C@@H](O)CC[C@@H](C)Cc1c(OC)c(OC)c(C)c(OC)c1OC	-8%	/	12%	-28%	-6%	/
CCCCN(CCCC)C(=O)/C=C/c1cccc([N+](=O)[O-])c1	15%	18	4.5µM*	-6%[10 µM]	-17%	-20%
Cc1ccc2[nH]c3c(c2c1)CN(C(=O)CN1CCCc2ccccc21)CC3	?	42	2.8µM*	-2%	22µM*	-13%
CSC1=N/C(=C\c2ccc(C)cc2)C(=O)S1	2%	?	?	-8%	-18%	7%
C=C(C)C(=O)Nc1cccc(C2=NOC3(C2)C[C@H](C(N)=O)N(C(=O)COc2ccc(Cl)cc2)C3)c1 (some centres not stated)	?	/	/	-3%[10 µM]	/	?
Oc1[nH]c2ccccc2c1N=NC(=S)NCC1CCCO1 (configuration not stated)	-3%	?	11%	-7%[10 µM]	?	-4%
Cc1cc(NC(=O)CSc2n[nH]c(N)n2)no1	13%	/	7%	-31%	/	2%
Fc1ccc(/C=N/n2cnn(Cc3ccccc3Cl)c2=S)cc1	0%	/	20µM*	41%[10 µM]	/	-3%
NNC(=O)c1ccc(COc2ccccc2)cc1	2%	-8	2.2µM*	2%[1.9 µM]	-19%	-13%
N#CC(C#N)=C1C=C2C=C(N3CCOCC3)CCC2CC1 (configuration not stated)	-3%	/	3%	8%[10 µM]	/	1.3µM*
CCCCOCCOCCSC#N	3%[21.7 µM]	/	-4%	2%	-7%	/
Cc1nc2ccccc2c(=O)n1CC(=O)N1CCOCC1	3%	-85*	2%	20%[10 µM]	-3%	-3%
CC1=CSC2=NC(=O)/C(=C\c3cccn3-c3ccc([N+](=O)[O-])cc3)C(=N)N12	-3%	?	-12%	1%[10 µM]	-22%	-2%
SMILES	CBFb RUNX1 block	PNC assembly inh	ALDH1A1 block	HTT cytoprotect	HPGD inh	HTT aggregate
CCOCCn1c(-c2ccc(OC)cc2)nc2ccccc21	-1%	-106*	-12%	-10%	-8%	-4%
O=C(c1ccc(S(=O)(=O)Cc2cc(F)ccc2F)c([N+](=O)[O-])c1)N1CCCC1	-4%	/	8.9µM*	-81%	/	16µM*
CC1CCc2c(nc3sc4c(c3c2N)CCCC4)C1 (configuration not stated)	-1%	-5	-5%	-7%[1.9 µM]	-16%	-6%
CCc1cc(C(=O)OC)c(NC(=O)CCCC(=O)O)s1	-2%	57	-2%	6%	-23%	9%
COc1ccc(NC(=O)/C(C#N)=C\c2ccc(Br)o2)cc1	/	/	/	-12%[10 µM]	/	-35%[9.22 µM]
CCOC(=O)c1c(NC(=S)Nc2cccc(C)c2)sc2c1CC(C)(C)SC2	0%	?	4µM*	20%[10 µM]	?	3%
CNC(=O)[C@@H]1O[C@@H](n2cnc3c(NCc4ccc(N)cc4)ncnc32)[C@@H](O)[C@H]1O	/	/	/	-2%[1.9 µM]	/	/
COc1ccc([C@@H](Nc2ncccn2)c2cc3c(cc2O)OCO3)cc1	/	/	-12%[13.5 µM]	1%[10 µM]	-21%	/
CC(C)C[C@H](NC(=O)[C@H](Cc1cnc[nH]1)NC(=O)[C@@H](N)Cc1cnc[nH]1)C(=O)NCC(=O)NCC(=O)N[C@@H](C)C(=O)N[C@@H](CCCCN)C(=O)N[C@@H](CCC(N)=O)C(=O)N[C@@H](C)C(=O)NCC(=O)N[C@@H](CC(=O)O)C(=O)N[C@H](C(=O)O)C(C)C	3%	/	/	/	/	/
CC(C)CN(C(=O)CN1CCC(C)CC1)c1c(N)n(CC(C)C)c(=O)[nH]c1=O	5%	/	11%	-20%	/	29%
NS(=O)(=O)c1ccc(NC(=S)N2CCN(c3cccc(Cl)c3)CC2)cc1	-11%	-27	-10%	/	25µM*	-15%
CCOCCCNC(=O)c1ccc(N2CCCC2)c(NS(=O)(=O)c2ccc(C)cc2)c1	4%	/	7.9µM*	-50%	/	-4%
O=C(CC1(c2ccc(Cl)cc2)C2CC3CC(C2)CC1C3)NCCO (configuration not stated)	-18%	/	13µM*	-62%	/	-2%
CC(=O)Nc1ccc2c(c1)C(=Nc1ccc(C(=O)O)cc1)c1ccccc1-2	/	/	-4%[13.5 µM]	-13%[10 µM]	-16%	/
